Bioassay records (PubChem BioAssay)
In the library only some 2.4% were active in any assay of this set; here they are far more common.
M1 PAM parental: nonselective activator or artifact in parental CHO-K1 calcium assay; ATP EC20, Fluo-8 calcium fluorescence; 0% at ATP EC20, 100% at ATP max; activation, % at 3 µM; actives 0.02% (n = 360,000); AID 602247;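 active means activation above the run cutoff, the mean activation of all test compounds plus 3 SD, cut at about 40% in these data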;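 further: peak over basal fluorescence ratio in a 140 s read after ATP addition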
CHRM1 agonist: human M1 muscarinic receptor agonism. actives 0.33% (n = 360,000). CHO-K1 hM1, Fluo-8 calcium fluorescence, agonist mode; 0% DMSO, 100% acetylcholine EC100. P11229. AID 588814. activation, % at 3 µM;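 active means activation above the run's mean compound activation plus 3 SD, cut at about 16% in these data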;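 further: peak over basal fluorescence ratio within a 140 s kinetic read after compound addition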
Target sequence (P11229 whole entry, looked up): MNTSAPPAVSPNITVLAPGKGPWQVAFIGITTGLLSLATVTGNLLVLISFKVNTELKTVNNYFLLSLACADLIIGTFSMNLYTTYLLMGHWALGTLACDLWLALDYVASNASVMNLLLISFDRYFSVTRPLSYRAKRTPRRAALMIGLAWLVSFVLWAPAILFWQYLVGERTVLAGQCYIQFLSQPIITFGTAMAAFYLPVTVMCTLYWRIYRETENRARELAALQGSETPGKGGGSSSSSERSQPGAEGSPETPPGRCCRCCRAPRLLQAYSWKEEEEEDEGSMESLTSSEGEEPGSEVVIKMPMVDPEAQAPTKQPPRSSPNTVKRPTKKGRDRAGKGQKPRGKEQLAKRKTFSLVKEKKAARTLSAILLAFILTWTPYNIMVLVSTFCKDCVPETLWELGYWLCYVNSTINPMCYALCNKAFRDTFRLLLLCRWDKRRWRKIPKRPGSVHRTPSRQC
M1 antag: antagonists of human M1 muscarinic receptor; inhibition, % at 3 µM; CHO-K1 hM1, Fluo-8 calcium fluorescence, ACh EC80 antagonist; P11229; AID 588852; actives 1.3% (n = 360,000);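 active means percent inhibition above its own plate's cutoff, namely the mean of that plate's compound wells plus 3 SD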;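 further: peak over basal fluorescence ratio during 140 s after agonist addition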
CHO-K1 Ca ag: counter-screen for M1 agonists: effect in parental CHO-K1 cells; Fluo-8 calcium fluorescence; scaled to maximal ATP response, vehicle zero; activation, % at 3 µM; actives 0.48% (n = 360,000); AID 602248; in the data active means activation above about 15%;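 further: untransfected CHO-K1 host cells lacking M1 receptor as counterscreen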
CHO-K1 Ca antag: M1 antagonist counterscreen hit in parental CHO-K1 cells; ATP-induced calcium, Fluo-8 fluorescence; inhibition, % at 3 µM; actives 0.6% (n = 360,000); AID 602250;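 active means inhibition above a per-plate cutoff, the plate's mean sample inhibition plus 3 SD, cut at about 24% in these data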
M1 PAM: human CHRM1 positive allosteric modulation. activation, % at 3 µM. actives 0.088% (n = 360,000). P11229. CHO-K1 hM1, Fluo-8 calcium fluorescence, ACh EC20; 0% = ACh EC20, 100% = maximal ACh; in the data active means activation above about 19%, passing the limit was not always enough
Each line names hits and unclear results; the compound was inactive in the other large screens.

CCOC(=O)C1=C[C@@H](C2CCCC2)N(S(=O)(=O)c2ccc([N+](=O)[O-])cc2)[C@H]1c1ccccc1	M1 antag 44, CHO-K1 Ca antag 31
COc1ccc(S(=O)(=O)CCC(=O)N2CCN(c3ccc([N+](=O)[O-])cc3)CC2)cc1	M1 antag 48.0
COc1ccccc1C(=O)C1CCCN(C(=O)c2cccc(Cn3cccn3)c2)C1 (configuration not stated)	none
COc1ccc(OCC(=O)N/N=C2\CCCc3ccccc32)cc1	CHO-K1 Ca antag 25
O=C(NCC(=O)N(c1ccc(F)cc1)C(C(=O)NC1CCCCC1)c1ccncc1)c1ccco1 (configuration not stated)	none
CN1CCN(c2ccccc2NC(=O)c2ccccc2F)CC1	none
CCCCCC#CCN1CCN(C23CC4CC(CC(C4)C2)C3)CC1	none
O=C(C/C=N\OCc1ccc([N+](=O)[O-])cc1)Nc1ccc(F)cc1F	CHO-K1 Ca ag 29.4
COc1ccc(-c2csc(NC(=O)c3nc(-c4ccccc4)oc3C)n2)cc1	CHO-K1 Ca antag 31
CCOC(=O)C1CCCN(C(=O)CCCn2nnnc2CN2CCOCC2)C1 (configuration not stated)	CHRM1 agonist 49
COc1cc(C2CC(=O)C=C(O)C2)cc(OC)c1OC (configuration not stated)	CHO-K1 Ca antag 25
CC12CCC(=O)C=C1CCC1C2CCC2(C)C(c3csc(N)n3)CCC12 (configuration not stated)	M1 antag 79
CC(=O)Nc1ccc(NC(=O)C2CCCN2S(=O)(=O)c2cccc3nsnc23)cc1 (configuration not stated)	CHO-K1 Ca ag 18.8
CCN1CCN(C2=CC3=CC(=C(C#N)C#N)CCC3CC2)CC1 (configuration not stated)	CHRM1 agonist 590.7, M1 antag 101.0, CHO-K1 Ca ag 365.7, CHO-K1 Ca antag 78.0
O=C1C=C(N2CCCCCC2)C(=O)N1c1ccc(Cl)cc1	M1 antag 81
Cc1cc(C(=O)NC2CCCc3c2cnn3-c2cccc(C)c2C)n(C)n1 (configuration not stated)	M1 antag 34, CHO-K1 Ca antag 30
O=C(NCCc1ccccc1)C(=O)c1cn(CC(=O)N2CCCC2)c2ccccc12	CHO-K1 Ca antag 23.8
Cc1c(C(=O)NCc2ccc([N+](=O)[O-])cc2)sc(=O)n1Cc1ccc(-c2ccccc2)cc1	none
CC(CCc1ccc(O)cc1)N1CCC(Oc2ccc(C(=O)N3CCCC3)cc2)CC1 (configuration not stated)	none
Cc1c(CCOC(=O)CC23CC4CC(CC(C4)C2)C3)sc[n+]1CC(=O)c1ccccc1	none
Cc1c(Cl)cccc1NC(=O)Nc1cc(C(C)(C)C)on1	none
CC(C)(C)C(=O)/C(=C/c1ccncc1)n1cncn1	none
S=C(NCCCc1ccccc1)Nc1ccccc1Cl	CHO-K1 Ca ag 15
CCC(C)Nc1nc2c(c(=O)n(C)c(=O)n2C)n1Cc1ccc(Cl)cc1 (configuration not stated)	none
CC(/C=N/n1cnnc1)=C\c1ccccc1	none
Cc1ccc(-n2c(Cc3cccs3)nnc2SCC(=O)Nc2ccc(S(N)(=O)=O)cc2)cc1	CHO-K1 Ca antag 25.1
O=C(NNC(=O)c1ccc([N+](=O)[O-])cc1)c1ccncc1	none
OC(c1cc(F)cc(Cl)c1)c1ncc(-c2ccccc2C(F)(F)F)[nH]1 (configuration not stated)	none
S=C1SCCCN1Cc1ccc(Cl)cc1	none
Cc1ccc(N2CC(C(=O)OCC(=O)Nc3cccc(Cl)c3C)CC2=O)cc1 (configuration not stated)	none
CCOC(=O)Cc1c(-c2cccc(Cl)c2)nc2c3ccccc3ccn12	none (no result: CHRM1 agonist, M1 antag, M1 PAM)
CCN1C(=O)[C@H]2[C@@H](c3ccc(C)cc3)N3C(=O)N(c4ccc(OC)cc4)C(=O)[C@@]3(C)[C@H]2C1=O	none
COc1ccccc1OCC(=O)N/N=C1\CCCCc2ccccc21	none
COc1ccc(NC(=O)C2(C)Cc3c(-c4ccc5c(c4)OCO5)ccnc3O2)cn1 (configuration not stated)	none
COc1cc(/C=N/NC(=O)CCN2CCN(C(c3ccccc3)c3ccccc3)CC2)ccc1O	M1 antag 28
CCOc1cccc(CN2CCC(Oc3ccc(C(=O)NCc4ccccn4)cc3)CC2)c1	M1 antag 77
COc1ccc(NC(=O)COc2ccccc2Cc2ccccc2)cc1S(N)(=O)=O	M1 antag 37, CHO-K1 Ca ag 18, CHO-K1 Ca antag 48
Cc1ccc(CNC(=O)C2COc3ccccc3O2)cc1 (configuration not stated)	none
C(=NNc1ccc2ccccc2n1)c1ccccn1	none
COC(=O)c1ccc(C2c3[nH]c4ccccc4c3C[C@H]3C(=O)N(C)CC(=O)N23)cc1 (some centres not stated)	none
CC(OC(=O)/C(C#N)=C/c1ccc(N(C)C)cc1)C(=O)NCc1ccco1 (configuration not stated)	none
O=C(Nc1ccccc1)Nc1ccc(Cl)c(S(=O)(=O)N2CCOCC2)c1	CHO-K1 Ca ag 18
CSCCC(C)N1CCC(Oc2ccc(C(=O)NCc3ccccn3)cc2)CC1 (configuration not stated)	none
C=CCN(C(=O)CNC(=O)c1ccco1)C(C(=O)NC1CCCCC1)c1ccc(OC)cc1 (configuration not stated)	none
CN(C)c1ccc(C=C2SC(=S)N(Cc3ccco3)C2=O)cc1	CHRM1 agonist 20
O=C(Nc1ccc(-c2noc(CCc3ccccc3)n2)cc1)c1cccnc1	M1 antag 26.1
O=C(O)CCC(=O)Nc1ccc(S(=O)(=O)N2CCCC2)cc1	CHO-K1 Ca antag 25
O=S1(=O)CC(N2CCN(CC3CC3)CC2)CN1C1CCCC1 (configuration not stated)	CHO-K1 Ca antag 26.1
CC(=O)Nc1cccc(OCC(=O)NC(C)c2ccc3ccccc3c2)c1 (configuration not stated)	none
O=C(Nc1ccc(F)cc1)Nc1ccc2c(c1)OCO2	CHO-K1 Ca ag 21
O=C1c2ccccc2[C@@H]2C[C@@H](O)[C@H](Nc3cccc4ccccc34)CCN12	M1 antag 25
CS(=O)(=O)N(CC(=O)NCCSCc1cccc(Cl)c1)c1ccccc1F	none
CSc1nnnn1CCn1nnnc1SC	CHO-K1 Ca antag 36
CN(C)C(CNC(=O)c1cc(Br)ccc1Cl)c1ccco1 (configuration not stated)	CHO-K1 Ca ag 17
NC(=O)c1ccsc1NC(=O)COC(=O)/C=C/c1ccccc1	M1 antag 50, CHO-K1 Ca antag 27
Cc1ccc2[nH]c(C(=O)N3CCOCC3)cc2c1	CHO-K1 Ca antag 25.1
COc1cc(Nc2c3c(nc4ccccc24)CCCC3)cc(OC)c1OC	CHO-K1 Ca ag 17
O=C(Nc1ccnn1C1CCN(CCCC2CCCC2)CC1)c1ccccc1Cl	M1 antag 40
CCN(CC)C(CNC(=O)CSc1nnnn1-c1c(C)cccc1C)c1ccco1 (configuration not stated)	M1 antag 36.9
